Data on 64 molecules can be found in publication PMC9574860, “Chemical Toolkit for PARK7: Potent, Selective, and High-Throughput” (Journal of Medicinal Chemistry, 2022).

Molecules are shown by their SMILES. In all, about 7,900 compounds went through this assay and about 400 (5.1%) showed an effect of 50% or more. This is one part of a sample in which strong results are shown more often than they occur.

The experiment deals with Parkinson's disease protein 7 (PARK7/DJ1) (human, UniProt Q99497). The experiment in a line: primary screen, percent inhibition; read as competition with a fluorescent probe by fluorescence polarization; higher = more effect of the substance. To be noted: 100 µM. Put shortly: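 Covalent fragments at 100 μM final were incubated 2 h with 0.2 μM PARK7, then 20 nM probe JYQ-107 added for a further 2 h. Fluorescence polarization read at 480/520 nm; relative FP loss versus reference controls gave remaining enzyme activity.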
Parkinson's disease protein 7 (PARK7/DJ1), sequence (Q99497 whole entry, looked up, the tested form may be a part): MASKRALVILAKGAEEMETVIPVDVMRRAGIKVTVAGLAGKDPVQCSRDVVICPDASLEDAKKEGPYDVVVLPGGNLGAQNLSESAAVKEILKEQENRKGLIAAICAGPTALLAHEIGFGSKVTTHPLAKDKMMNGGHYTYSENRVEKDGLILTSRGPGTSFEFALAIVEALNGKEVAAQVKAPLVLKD
In the case of `O=C(CCl)N(c1ccccc1)C1CCS(=O)(=O)C1` (stereo not shown), the Inhibition % came to 5.5%. The value for `NC(=O)Nc1ccc(S(=O)(=O)F)cc1` was 18.9%.

Consider `CSc1ccc(CN(C)C(=O)CCl)cc1`, for which the Inhibition % is recorded as 14.4%. `O=C(CCl)NC(=O)Nc1ccc2c(c1)OCCCO2`: the Inhibition % stood at 7.15%. To `Cc1cc(C(=O)CCl)c(C)n1CC(F)(F)F` belongs 1.46%.

In the case of `OB(O)C1CCN(Cc2cc3c(cn2)OCCO3)C1` (stereo not shown), the Inhibition % is given as 21.4%. The value for `Cc1cc(C)cc(NC(=O)CN2CCSC2=O)c1` was 5%. The molecule `NC(=O)Nc1ccc(C(=O)CCl)cc1` gave an Inhibition % of 89.6%. The value for `N#Cc1c(Cl)nc2sccn12` was 4.22%; that for `Cc1cc(C(=O)CCl)c(C)n1C(C)C` was 96.9%; that for `N#Cc1ncn(CC(=O)N2CCc3sccc3C2)n1` was 10.8%. With `COC(=O)c1cccc(NC(=O)CCl)c1`, the Inhibition % came to 25.2%.

Molecule `O=[N+]([O-])c1cccc(S(=O)(=O)F)c1` displayed an Inhibition % of 99.2%. In the case of `Cc1nn(C)c(Cl)c1C=CC(=O)N1CCC(C(=O)O)C1.Cl` (stereo not shown), the Inhibition % amounted to 7.34%. `Cc1ccn(S(=O)(=O)c2ccc(C(C)(C)C)cc2)n1` showed an Inhibition % of 4.34%. The value for `O=C(CCl)Nc1ccccc1C(=O)Nc1ccccc1` was 10.5%; that for `COc1cc(OC)c(OC)cc1CS` was 63.9%. For the molecule `C=CC(=O)NCCC1CCCCO1` (stereo not shown), the Inhibition % came to 2.29%. The value for `O=C(OCc1ccccc1)N1CCCCC1CS(=O)(=O)F` (stereo not shown) was 16%; that for `O=C1CCC(CC(=O)Nc2cccc(S(=O)(=O)F)c2)CC1` was 98.3%. In the case of `O=C(CCl)N1CCc2sccc2C1`, the Inhibition % was found to be 83.6%.

Take `CN(C)C=CC(=O)c1cc2ccccc2o1`: the Inhibition % is recorded as 0.589%. As to `N#Cc1nc(-c2ccco2)oc1N1CCNCC1`, the Inhibition % turned out to be 9.97%. Consider `O=C(CCCl)NC1CCCCC1`, for which the Inhibition % was found to be 3.8%. Consider `CC(C)CC(=O)NNS(=O)(=O)c1ccc(S(=O)(=O)F)cc1`, for which the Inhibition % is 30.6%. To `O=c1onc(-c2cccnc2)n1C1C=CCCC1` (stereo not shown) belongs 54.8%; to `Cc1ccc(Cc2cnc(NC(=O)CCl)s2)cc1`, 7.26%. Take `CC(=O)Nc1cccc(NC(=O)CCl)c1`: the Inhibition % amounted to 19.2%.

`Nc1ccc(N2CCC2=O)cc1` registered an Inhibition % of 16.5%.

Regarding `Cl.Cl.NC1CCN(C2CCOC2=O)CC1` (stereo not shown), the Inhibition % is reported as 5.74%.

For `C=CC(=O)N1CCN(C(=O)CC(F)(F)F)CC1`, the Inhibition % was determined as 12.4%. To `O=C(CCl)N(Cc1ccco1)CC(F)(F)F` belongs 11.9%; to `Cc1ccc(F)c(N(C#N)Cc2nnc(C)o2)c1`, 69%; to `O=C(CCl)N1CCN(Cc2ccc3c(c2)OCCO3)CC1`, 15.8%. To `CN(C(=O)CCl)c1ccccc1` belongs 79.7%.

As for `CC1(C)C(=O)NC1c1ccco1` (stereo not shown), the Inhibition % came to 1.96%.

Turning to `Cl.ClCCN1CC2CCC(C1)O2`, the Inhibition % is listed as 3.05%. `C=CC(=O)N1CCC(c2cccc(C(F)(F)F)c2)C1` (stereo not shown) registered an Inhibition % of 10.4%. To `OC1(C2CO2)CCCC1` (stereo not shown) belongs 3.59%; to `C=CC(=O)N1CC(C)OC2(CCOC(C)C2)C1` (stereo not shown), 9.19%; to `CC(C)(C)Nc1cc(F)c(S(=O)(=O)F)cc1N`, 7.67%. Take `CC(C)c1nc(C(C)Nc2ccc(C#N)nc2)cs1` (stereo not shown): the Inhibition % is reported as 3.63%. On to `Cl.ClCCn1cc(-c2ccccc2)cn1`, for which the Inhibition % came to 6.06%.

As to `NC(=O)c1ccc(NC(=O)CCl)cc1`, the Inhibition % is listed as 35.3%. On to `N#Cc1ncn(CC2CCCO2)n1` (stereo not shown), for which the Inhibition % is listed as 1.91%. As to `C=CC(=O)N1CCOc2c(F)ccc(F)c21`, the Inhibition % is recorded as 9%.

In turn, `C=CC(=O)Nc1cnc2c(C)cccn12` came in with an Inhibition % of 8.53%. The value for `O=C(NCc1ccc2c(c1)OCO2)n1ccnc1` was 99.9%; that for `CCc1nccn1S(=O)(=O)c1ccc(Cl)c(C)c1` was 1.29%; that for `O=S(=O)(F)CCn1nnc2ccccc21` was 8.8%. `O=S(=O)(F)CC1CCOCC1` yielded an Inhibition % of 10.5%. To `Cc1cc(C(=O)CCl)c(C)n1C1CCS(=O)(=O)C1` (stereo not shown) belongs 35.7%; to `C=CC(=O)N1CCN(CC)C(=O)C1(C)C`, 2.96%. To `NS(=O)(=O)c1cccc(NC(=O)CCCl)c1` belongs 4.37%. `O=C1NC(C2CC2)C1C1CC1` (stereo not shown) gave an Inhibition % of 6.35%. The value for `COc1ccc(NC(=O)CCl)cc1` was 55.2%; that for `Cc1cc(C(=O)Cn2cnc(C#N)n2)c(C)[nH]1` was 7.96%; that for `Cc1noc(C)c1CCn1ccnc1C#N` was 0.0226%.

Take `O=C(Cc1ccc2c(c1)COC2)Nc1cccc(S(=O)(=O)F)c1`: the Inhibition % came out at 97.6%. With `O=C(CCCl)Nc1ccccc1`, the Inhibition % turned out to be 3.48%. `Cl.O=C(CCl)Nc1ccccn1` returned an Inhibition % of 14.1%.

As to `O=C(CCl)Nc1cc(C2CC2)nn1-c1ccccc1`, the Inhibition % amounted to 18.1%. To `O=C(CCCl)N1CCN(c2ccccn2)CC1` belongs 12.9%; to `N#Cc1ncccc1S(N)(=O)=O`, 6.94%.
